# The whole screen tested about 5,100 compounds, of which fewer than 10 were called active. Not all results are given here. Unmarked numbers belong to inactive results.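 Rule for the calls: active = inhibition above the mean inhibition over all tested compounds plus 3 SD (cut at about 75% in these data); inactive = the rest.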
# Target: Collagenase 3 (Homo sapiens) (UniProt P45452)
# Test: human MMP13 inhibition, fluorescence-interfering compounds – biochemical, possible fluorescent artifacts, delta fluorescence, confirmation (AID 734);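 note: 0% = DMSO only wells and 100% = 8 µM reference MMP13 inhibitor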
# Details: MMP13 fTHP FRET cleavage, delta fluorescence 4 h; stronger effect = higher value;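 each compound tested at 4 µM nominal in triplicate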
row,Compound,inhibition
1,COc1ccc(-c2nnc(Nc3nc4c(OC)cccc4s3)o2)cc1,7.97%
2,COc1ccc(-c2ccc(-c3noc(-c4ccccc4)n3)c(OC)n2)cc1,5.4%
3,CC(C)(/C=N/O)/[N+]([O-])=C/c1ccccc1C(F)(F)F,8.54%
4,Cc1cccn2c(=O)c(C=Nc3ccc(Cl)cc3)c(NCCO)nc12,-0.72%
5,COc1ccc(C(=O)/C=C/Nc2cccc(C)n2)cc1OC,5.27%
6,c1ccc(-n2nc3c(ccc4cnnc43)[nH]2)cc1,-1.01%
7,CCN(CC)CCCN(Cc1cc2cc3c(cc2[nH]c1=O)OCO3)C(=O)Nc1ccccc1OC,9.73%
8,c1nc2sc3c(c2c2nnnn12)CCCC3,2.51%
9,CC1(C)Cc2c(C#N)c(N3CCN(C(=O)c4ccco4)CC3)nc(Cc3ccccc3)c2CO1,-9.09%
10,O=c1c2[nH]c3ccccc3c2ncn1Cc1cccnc1,5.84%
11,O=C(OCCn1cncn1)c1cc2ccccc2oc1=O,-0.22%
12,CS(=O)(=O)N1CCc2cc(C(=O)N3CCOCC3)ccc21,5.36%
13,COc1ccc(-c2ccc(-c3noc(-c4ccccc4OC)n3)c(OC)n2)cc1,13.8%
14,COc1ccc(-c2ccc(-c3noc(-c4ccccc4C)n3)c(OC)n2)cc1,79.6% (active)
15,Nc1nc2n(n1)C(c1ccco1)CC(c1ccc(F)cc1)N2 (configuration not stated),1.34%
16,N#Cc1nc(-c2ccccc2F)oc1NCc1ccccc1,-7.81%
17,Cc1ccc2nc(N3CCN(Cc4nnnn4Cc4ccccc4)CC3)c(C#N)cc2c1,1.5%
18,CCOC(=O)c1cc(-c2cccs2)nc2onc(C)c12,-44.4%
19,CC(C)CCSc1nc2c(c(=O)[nH]c(=O)n2C)n1CCc1ccccc1,5.17%
20,O=C(NCCN1CCOCC1)c1cc2ccccc2[nH]1,3.77%
21,CCOC(=O)CN=C1CC(C)(C)CC2=C1Sc1ncnc(N(C)C)c1N2,8.62%
22,COc1ccccc1Nc1nc(-c2cccs2)cs1,4.53%
23,COc1cccc(Cn2c(=S)[nH]c3ccc(N4CCOCC4)cc3c2=O)c1,3.27%

row,Compound,inhibition
1,O=C(c1cccs1)c1ccc(-c2cccs2)s1,3.04%
2,CCOC(=O)CSc1nc(-c2ccc3c(c2)OCO3)ccc1C#N,86.3% (active)
3,COc1ccc(C(=O)NCc2nnc(SC)n2C2CCCCC2)cc1,-1.48%
4,CC1(C)CC(=O)C(C=Nc2ccccc2C(=O)O)=C(O)C1,3.67%
5,COC(=O)c1[nH]c2ccc(Cl)cc2c1NC(=O)CCN1CCN(C2CCCCC2)CC1,6.19%
6,COc1nc(-c2ccc(C)cc2)ccc1-c1noc(-c2ccco2)n1,-3.29%
7,CN(C)CCCN1C(=O)c2oc3ccc(F)cc3c(=O)c2C1c1cccnc1 (configuration not stated),5.18%
8,COc1cccc(-c2nnc(Nc3nc4c(F)cccc4s3)o2)c1,104% (active)
9,O=C(Oc1cccnc1)c1ccco1,3.63%
10,N#Cc1cc2c(nc1SCC(=O)Nc1nccs1)CCCCC2,-11%
11,Cn1c(=O)c2nc(-c3ccccc3)oc2c2ccccc21,6.54%
12,Cc1ccc2c(c1)-c1cc(C)nn1C(c1ccc3c(c1)OCO3)N2 (configuration not stated),6.53%
13,CCOC(=O)c1cccnc1SCc1cc(=O)n2ccccc2n1,3.91%
14,Cc1cc(=O)oc2cc(OC(C)C(=O)Nc3nccs3)ccc12 (configuration not stated),3.57%
15,COC(=O)c1[nH]c2cccc(OC)c2c1NC(=O)CN1CCC(C(N)=O)(N2CCCCC2)CC1,5.66%
16,N#Cc1nc(-c2cccs2)oc1N1CCOCC1,-82.1%
17,COc1cc2c(cc1OC)-c1cc(N3CCCCCC3)nc(=O)n1CC2,6.6%
18,N#Cc1nc(-c2ccc(F)cc2)oc1NCc1cccc2c1OCO2,-9.16%
19,Fc1cccc2sc(Nc3nnc(-c4ccco4)o3)nc12,0.58%
20,COCCCNC(=O)CSC1=Nc2ccccc2C2=NC(CC(=O)NCc3ccccc3)C(=O)N12 (configuration not stated),0.89%
21,CCOC(=O)c1oc2cccc(OC(C)=O)c2c1C,8.37%
22,COc1ccc(OC)c(-c2cc(C(=O)NCc3ccco3)no2)c1,12%
23,CCOC(=O)N1CCC(N2C(=O)c3ccccc3C2Nc2ccc3c(C)cc(=O)oc3c2)CC1 (configuration not stated),-77%

row,Compound,inhibition
1,Cc1cccc(-n2c(SCCC(=O)O)nnc2-c2cccs2)c1C,6.84%
2,O=S(=O)(NC1c2cccc3cccc(c23)C1N1CCNCC1)c1ccccc1 (configuration not stated),8.95%
3,Cc1cc(C)c2c(N)c(C(=O)Nc3nccs3)sc2n1,-7.23%
4,COC(=O)c1cc2c(C)nn(-c3ccccc3)c2s1,5.12%
5,CC(=O)Nc1nc2n(n1)C(c1ccccc1)C=C(c1ccccc1)N2 (configuration not stated),0.41%
6,O=C1NC(c2ccco2)Nc2ccccc21 (configuration not stated),-3.14%
7,CCCn1c(=N)c(C(=O)NCC2CCCO2)cc2c(=O)n3cccc(C)c3nc21 (configuration not stated),0.11%
8,CCOC(=O)CSc1nc(-c2ccncc2)ccc1C#N,6%
9,O=C(NCc1cccnc1)c1nnc(Cc2ccc(F)cc2)o1,2.89%
10,N=C1C(c2nc3ccccc3c(=O)[nH]2)=C(O)CN1CCc1ccccc1,-5.72%
11,O=C(Nc1nc(-c2cc3ccccc3oc2=O)cs1)c1ccco1,3.89%
12,CC(C)NCC(O)Cn1c2c(c3ccccc31)CCc1c-2cnn1-c1ccccc1 (configuration not stated),6.63%
13,Cc1onc(-c2ccccc2Cl)c1C(=O)Nc1nnc(-c2ccc(F)cc2)s1,6.05%
14,c1ccc2sc(Cc3nnc4n3CCCCC4)nc2c1,4.74%
15,COc1cc2c(=O)n(CC3CCCO3)c(=O)n(CC(=O)Nc3ccc(F)cc3F)c2cc1OC (configuration not stated),2.92%
16,CN1CCN(CCCNC(=O)Nc2cccc3ccccc23)CC1,4.59%
17,COc1ccc(CN2CCCC2C(=O)Nc2ccc(OC)c(OC)c2)cc1OC (configuration not stated),1.58%
18,COc1ccc(C2C=C(C)Nc3nc(SC)nn32)cc1 (configuration not stated),-11.2%
19,CCN1CCc2c(sc3c2c(NCc2ccco2)nc2nnnn23)C1,10.9%
20,CCCCOC(=O)Cc1c(O)c2ccccc2[nH]c1=O,0.98%
21,COc1cc2ccccc2cc1C(=O)OCC(=O)N1CCOCC1,6.42%
22,CCOC(=O)c1oc2cccc(OCC(O)CNC(C)C)c2c1C (configuration not stated),-6.29%
23,COCCCNC(=O)c1ccc2nc3ccccc3c(=O)n2c1,-3.91%

row,Compound,inhibition
1,Cc1nn(-c2ccccc2)c2sc(-c3n[nH]c(=S)o3)cc12,75.6% (active)
2,Cc1cc(C)c2c(n1)nn1c(N3CCN(c4ccccc4)CC3)cc(C)nc21,-3.18%
3,Cc1oc2c(CN3CCCC3)c(O)ccc2c(=O)c1-c1ccc(Br)cc1,11.1%
4,COCCNC(=O)c1cc2c(-c3ccccc3F)nn(C)c2s1,-5.47%
5,COc1ccc(-c2nc3nc(C)cc(C)n3n2)cc1,1.15%
6,COC(=O)c1cc2c(s1)CS(=O)C2 (configuration not stated),5.21%
7,COc1cc(OC)cc(C(=O)NCC(=O)N2CCC(C)CC2)c1,7.88%
8,Cc1ccc(-n2c(Cc3cccn3C)nnc2SCC(=O)Nc2ccc3c(c2)OCO3)cc1,3.78%
9,O=C(Cc1ccccc1)Nc1ccc2oc(-c3cccnc3)nc2c1,-8.29%
10,CCOc1ccc(CC(=O)N2CCN(c3ccc(N4CCOCC4)nn3)CC2)cc1OCC,11.4%
11,COc1cc(OC)cc(-c2cc3nc(C)c(CCC(=O)NC(C)CCc4ccco4)c(C)n3n2)c1 (configuration not stated),-0.26%
12,O=C(Nc1ccon1)c1cnc2sccn2c1=O,3.24%
13,Cc1cc(NC(=O)CSc2ccc3nnc(-c4cccnc4)n3n2)no1,0.22%
14,CCn1c(=O)c(C(C)=O)nc2ccccc21,7.87%
15,Cc1cccc(-n2c(=O)[nH]c3c(C(N)=O)nc(-c4ccccc4Cl)nc32)c1,6.92%
16,Cc1ccc(S(=O)(=O)Nc2ccccc2C(N)=O)cc1,7.43%
17,Cc1ccc(-c2cc(C(=O)N3CCOCC3)c3ccccc3n2)cc1,7.4%
18,CC(=O)c1ccc(N2CCN(C(=O)c3cc(-c4ccc5c(c4)OCO5)nc4ccccc34)CC2)cc1,4.89%
19,COc1cccc(=O)c2c(C)oc(C)c12,6.64%
20,Cc1ccc2nc(-c3ccc(SCC(=O)O)nc3)[nH]c2c1,-13.3%
21,Cc1cc(N2CCC(C)CC2)nc2ccc(N3C(=O)CCC3=O)cc12,4.49%
22,CCOC(=O)COc1ccc(-c2nnc(-c3ccccc3)o2)cc1,-0.26%
23,O=C(CC1Nc2ccccc2NC1=O)NC1CCCCC1 (configuration not stated),4.1%

row,Compound,inhibition
1,CC1CCCC(C)N1C(=O)CSc1nnc(-c2c[nH]c3ccccc23)o1 (configuration not stated),5.55%
2,NC(=O)C1CCCN(S(=O)(=O)c2ccc(Br)cc2)C1 (configuration not stated),4.17%
3,Cc1ccc(NC(=O)CC2Nc3ccccc3NC2=O)cc1Cl (configuration not stated),5.69%
4,CCOc1ccc(C2C(C(=O)OC)=CN(CCOC)C=C2C(=O)OC)cc1,-14.5%
5,CCS(=O)(=O)Nc1c(C(=O)O)[nH]c2ccccc12,3.79%
6,COc1ccc(-c2noc(CCC(=O)NCc3cccnc3)n2)cc1,-0.6%
7,CCCN(Cc1cc2cc(OC)ccc2[nH]c1=O)C(=O)c1ccncc1,4.53%
8,CCOC(=O)c1sc(C)c(C(N)=O)c1NC1=NCCCCC1,2.74%
9,CCOCCCn1c(C)nc2c(c1=O)c1nc3ccccc3nc1n2CCC1=CCCCC1,-2.22%
10,O=C(CCCOc1ccccc1)Nc1nccs1,3.79%
11,O=C(NCc1cccnc1)c1cnn2ccccc12,3.72%
12,CCOC(=O)c1cc2c(=O)n3ccccc3nc2n(C(C)C)c1=NC(=O)c1ccncc1,-11.4%
13,COc1ccc(-c2cc(C(F)(F)F)nc(SCC(=O)NCc3ccco3)n2)cc1OC,8.84%
14,O=C(Nc1ccc(-c2nc3cccnc3s2)cc1)c1ccc(Br)o1,2.61%
15,COc1cc2c(cc1OC)CN(C(=O)NS(=O)(=O)c1ccc(C)cc1)CC2,6.18%
16,CC1=C(C(=O)N2CCOCC2)C(c2ccccc2F)C2=C(CC(C)(C)CC2=O)N1 (configuration not stated),-1.62%
17,CCC(=O)N/C(N)=N/c1nc(C)c2cc(OC)ccc2n1,1.9%
18,CCOC(=O)Cc1c(C)nc2c(-c3ccc(Cl)cc3)c[nH]n2c1=O,17.8%
19,Cc1nn(-c2ccccc2)c2sc(C(=O)OC3CCOC3=O)cc12 (configuration not stated),-15.6%
20,COCCOC(=O)c1cc(C(=O)c2cc(F)ccc2O)coc1=N,6.65%

# Reference: PubChem BioAssay AID734 (The Scripps Research Institute Molecular Screening Center, 2007)
